Our source for the outcome and AC50 values is PubChem BioAssay (EPA / NIEHS).

One may read the AC50 as the midpoint of the concentration-response curve, whichever way the signal moves.

Molecules are shown by their SMILES. Activity calls are given as the source filed them. How the source made its calls: active means hit-call score of the fitted dose curve at least 0.9, where 1 is the maximum; inactive means score below 0.9.

Read-out in the first assay: Collagen III, COL3A1 (gene 1281)
The assay is described as follows: BSK_MyoF_CollagenIII: BioMAP Diversity Plus: MyoF Assay for Collagen III Biomarker Activity (AID 2284239). Conditions: primary human lung fibroblasts. Put shortly: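 Human lung fibroblasts were dosed with chemicals and, 24 hours later, collagen III was measured by ELISA. Activity was fitted in the positive direction against the DMSO negative-control baseline.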
In the case of `CCOP(=S)(OCC)SCCS(=O)(=O)CC`, the result was inactive.

As for `CCOC(=O)/C=C(C)/C=C/C[C@@H](C)CCCC(C)C`, the AC50 is 30.6 µM (active).

With `CCOP(=S)(OCC)Oc1ccc(S(C)=O)cc1` (stereo not drawn), the outcome was inactive.

For `C(=NC1CCCCC1)=NC1CCCCC1`, the AC50 is 7.83 µM (active).

In the case of `ClC(Cl)=C(Cl)C(Cl)=C(Cl)Cl`, the AC50 was 3.97 µM (active).

As for `COP(=S)(OC)Oc1c(Cl)cc(C)cc1Cl`, the outcome was inactive.

For `Oc1c(I)cc(I)cc1I`, the half-maximal activity concentration (AC50) is 3.97 µM (active).

`CCNc1nc(NC(C)(C)C)nc(SC)n1`: the result was inactive.

In the case of `COP(=S)(OC)Oc1ccc(S(=O)(=O)N(C)C)cc1`, the result was inactive.

As for `CCCCCCCCC(=O)NCc1ccc(O)c(OC)c1`, the outcome was inactive.

`CC(=O)C(Cl)C(=O)N(C)C` (stereo not drawn): the outcome was inactive.

Consider `CC(C)CCCCCCOC(=O)c1ccccc1C(=O)OCCCCCCC(C)C`, for which the outcome was inactive.

`O=S(=O)(c1ccc(Cl)cc1)c1ccc(Cl)cc1`: the result was inactive.

For the molecule `O=[N+]([O-])c1ccc2c3c(cccc13)CC2`, the result was inactive.

`Nc1cccc2ccccc12`: the AC50 was 14.5 µM (active).

On to `CCCCC(CC)CO[N+](=O)[O-]` (stereo not drawn), for which the result was inactive.

As to `COP(=S)(OC)Oc1ccc(Sc2ccc(OP(=S)(OC)OC)cc2)cc1`, the AC50 was 28.6 µM (active).

For `Nc1ncc([N+](=O)[O-])s1`, the outcome was inactive.

As to `COC[C@H](C)N(C(=O)CCl)c1c(C)csc1C`, the outcome was inactive.

Read-out in another assay: Interleukin 17F (IL17F), IL17F (gene 112744)
Description: BSK_BT_xIL17F: BioMAP Diversity Plus: BT Assay for Interleukin 17F (IL17F) Biomarker Activity (AID 2284243). Conditions: primary human B cells with PBMC. The method in brief:
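B cell/PBMC co-culture (human primary), 24 h compound exposure; sIL-17F by Luminex xMAP; gain-of-signal fit vs DMSO baseline.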
As for `CCOP(=S)(OCC)SCCS(=O)(=O)CC`, the result was inactive.

With `CCOC(=O)/C=C(C)/C=C/C[C@@H](C)CCCC(C)C`, the AC50 was 25.6 µM (active).

As to `CCOP(=S)(OCC)Oc1ccc(S(C)=O)cc1` (stereo not drawn), the outcome was inactive.

Regarding `C(=NC1CCCCC1)=NC1CCCCC1`, the AC50 is 13.4 µM (active).

For `ClC(Cl)=C(Cl)C(Cl)=C(Cl)Cl`, the outcome was inactive.

With `COP(=S)(OC)Oc1c(Cl)cc(C)cc1Cl`, the result was inactive.

As for `Oc1c(I)cc(I)cc1I`, the outcome was inactive.

Take `CCNc1nc(NC(C)(C)C)nc(SC)n1`: the AC50 was 20 µM (active).

In the case of `COP(=S)(OC)Oc1ccc(S(=O)(=O)N(C)C)cc1`, the result was inactive.

For `CCCCCCCCC(=O)NCc1ccc(O)c(OC)c1`, the outcome was inactive.

In the case of `CC(=O)C(Cl)C(=O)N(C)C` (stereo not drawn), the AC50 is 28.8 µM (active).

`CC(C)CCCCCCOC(=O)c1ccccc1C(=O)OCCCCCCC(C)C`: the outcome was inactive.

For `O=S(=O)(c1ccc(Cl)cc1)c1ccc(Cl)cc1`, the result was inactive.

With `O=[N+]([O-])c1ccc2c3c(cccc13)CC2`, the result was inactive.

As for `Nc1cccc2ccccc12`, the outcome was inactive.

In the case of `CCCCC(CC)CO[N+](=O)[O-]` (stereo not drawn), the outcome was inactive.

Regarding `COP(=S)(OC)Oc1ccc(Sc2ccc(OP(=S)(OC)OC)cc2)cc1`, the result was inactive.

As for `Nc1ncc([N+](=O)[O-])s1`, the outcome was inactive.

Take `COC[C@H](C)N(C(=O)CCl)c1c(C)csc1C`: the result was inactive.
